Experiment [1] can be described thus: NCI Yeast Anticancer Drug Screen. Data for the rad50 strain (AID 155).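 Further: 0% = growth of vehicle-only cultures of the same strain.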 The note with it: S. cerevisiae rad50 strain growth inhibition; at 50.0 µM; active compounds read high. The method in brief: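 Readout: growth inhibition relative to vehicle-treated cultures. Compound exposure was carried out in a genetically defined yeast strain deficient in DNA damage repair.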

Experiment [2] is described as follows: NCI Yeast Anticancer Drug Screen. Data for the mec2-1 strain (AID 157). As to conditions: S. cerevisiae mec2-1 strain, at 50.0 µM, active compounds read high. The method in brief:
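Using mec2-1 yeast: add compound, measure growth, express inhibition versus vehicle-treated cultures.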

The nature of experiment [3]: NCI Yeast Anticancer Drug Screen. Data for the sgs1 mgt1 strain (AID 161).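 Further: 0% = growth of cultures given vehicle only.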 The note with it: S. cerevisiae sgs1 mgt1 strain, at 50.0 µM, active compounds read high. The method in brief:
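Growth of a repair-deficient yeast mutant was monitored after compound treatment and expressed as inhibition relative to vehicle-treated cultures.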

The nature of experiment [4]: NCI Yeast Anticancer Drug Screen. Data for the cln2 rad14 strain (AID 165).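 Further: 0% = growth equal to vehicle treated cultures.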 As to conditions: S. cerevisiae cln2 rad14 strain, at 50.0 µM, active compounds read high. The method in brief:
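Yeast strain cln2 rad14, bearing defects in cell cycle control and DNA repair, serves as the test system; values reflect growth inhibition compared with vehicle.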

The nature of experiment [5]: NCI Yeast Anticancer Drug Screen. Data for the bub3 strain (AID 167). The note with it: S. cerevisiae bub3 mutant strain, at 50.0 µM, active compounds read high. A digest of the protocol:
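Readout: yeast growth inhibition, expressed relative to vehicle-only wells. The test organism is a mutant strain from a panel with lesions in DNA repair or checkpoint genes.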

Experiment [6] can be described thus: NCI Yeast Anticancer Drug Screen. Data for the mlh1 rad18 strain (AID 175). The note with it: S. cerevisiae mlh1 rad18 strain growth inhibition; at 50.0 µM; active compounds read high. The method in brief: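 Steps: expose repair-defective yeast to compound; measure growth; express inhibition against vehicle-treated controls.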

The panel holds about 79,000 compounds, 15% with a hit somewhere; the sample as a whole holds those more often. A number with no mark means an inactive call. Activity calls are given as the source filed them. No stated cut-off is given here; in the data, active means growth inhibition above about 70%; inactive means the rest.

Take `CC(=O)OC1CCC2(C)C(CCC3C2CCC2(C)C3CC(CC(=O)O)C2OC(C)=O)C1` (stereo not given): the growth inhibition in experiment [1] was 16.5%; in experiment [2], 18.8%; in experiment [3], 7.3%; in experiment [4], -0.5%; in experiment [5] it was 3.3%; in experiment [6] it was 24%.
In the case of `C[Si](C)(C)[C@@]1([Se]c2ccccc2)CC[C@@H]1C(=O)c1ccccc1`, the growth inhibition in experiment [1] was -11.6%; in experiment [2] it was -26.4%; in experiment [3], -26.4%; in experiment [4], -18.2%; in experiment [5], -27.4%; in experiment [6], -23.9%.
For `CC(C)(N)Cc1ccc(N)cc1`, the growth inhibition was 15.2% in experiment [1]; -1.55% in experiment [2]; 7.15% in experiment [3]; 18.4% in experiment [4]; 2.5% in experiment [5]; 24.4% in experiment [6].
`N#CC[CH2][Sn]([I])([c]1ccccc1)[c]1ccccc1`: the growth inhibition is 98.2% (active) in experiment [1]; 98.8% (active) in experiment [2]; 98% (active) in experiment [3]; 98.5% (active) in experiment [4]; 98.8% (active) in experiment [5]; 98.1% (active) in experiment [6].
For the molecule `O=[N+]([O-])c1ccc(SSC(Cl)(Cl)Cl)cc1`, the growth inhibition is 33% in experiment [1]; 94.2% (active) in experiment [2]; 93.5% (active) in experiment [3]; 13.4% in experiment [4]; 78.5% (active) in experiment [5]; 84.4% (active) in experiment [6].
In the case of `CC([NH-])C(=O)O.[Cl][Pt][Cl]` (stereo not given), the growth inhibition is -25.6% in experiment [1]; -9.6% in experiment [2]; -24.9% in experiment [3]; 7.55% in experiment [4]; -10.6% in experiment [5]; -9.55% in experiment [6].
`CSc1ccc([As](=O)(O)O)cc1`: the growth inhibition in experiment [1] was 15.2%; in experiment [2], 4.45%; in experiment [3], 30.9%; in experiment [4] it was 24.3%; in experiment [5] it was -18.1%; in experiment [6], 46.5%.
For `CCCCS(=O)(=O)C(c1ccccc1)c1ccccc1`, the growth inhibition is 69.2% in experiment [1]; 97.4% (active) in experiment [2]; 96% (active) in experiment [3]; 56.5% in experiment [4]; 96.5% (active) in experiment [5]; 96.4% (active) in experiment [6].
Regarding `COc1ccccc1CN1CCN(Cc2ccccc2OC)C1c1ccc(N(CCCl)CCCl)cc1`, the growth inhibition is -9.8% in experiment [1]; -9.05% in experiment [2]; -14.7% in experiment [3]; -32.5% in experiment [4]; -1.9% in experiment [5]; -4.1% in experiment [6].
For the molecule `CC1=CC23C(COC(=O)C24CO4)C(C(=O)O)=CC3C1C` (stereo not given), the growth inhibition was -22.8% in experiment [1]; -19.7% in experiment [2]; -13.3% in experiment [3]; 27% in experiment [4]; -8.95% in experiment [5]; -5.7% in experiment [6].
As to `[C-]#[N+]CS(=O)(=O)c1ccc(C)cc1`, the growth inhibition was -17.4% in experiment [1]; -11.1% in experiment [2]; -7.3% in experiment [3]; 11.1% in experiment [4]; 3.85% in experiment [5]; 1.4% in experiment [6].
As for `O=[N+]([O-])/C=C\c1c[nH]c2ccc(OCc3ccccc3)cc12`, the growth inhibition in experiment [1] was 52.5%; in experiment [2], 30.8%; in experiment [3], 53.4%; in experiment [4], 45.4%; in experiment [5], 55.5%; in experiment [6], 40.9%.
As for `CN(C)c1cccc(NC2=NCCO2)c1`, the growth inhibition in experiment [1] is -21.3%; in experiment [2] it was -24.5%; in experiment [3], -27.7%; in experiment [4] it was 7.35%; in experiment [5], -20.4%; in experiment [6] it was -14.6%.
As to `NC(N)=NC(N)=Nc1ccc(Cl)cc1`, the growth inhibition in experiment [1] is 0.9%; in experiment [2], -2.65%; in experiment [3] it was 3.45%; in experiment [4], 2.8%; in experiment [5] it was -1.9%; in experiment [6], -1.55%.
As for `c1ccc(P2(c3ccccc3)=NSN=S=N2)cc1`, the growth inhibition in experiment [1] is -4.75%; in experiment [2] it was -8.7%; in experiment [3], -8.65%; in experiment [4], -16.6%; in experiment [5], 1.35%; in experiment [6], -1.45%.
Turning to `OCCSCSCCO`, the growth inhibition in experiment [1] is -5.8%; in experiment [2], -8.8%; in experiment [3], 5.8%; in experiment [4], 10.2%; in experiment [5] it was -2.8%; in experiment [6], 0.8%.
Regarding `COc1cc2c(cc1OC)C13CCN4C=C5CCOC6CC(=O)N2C1C6C5CC43` (stereo not given), the growth inhibition in experiment [1] is -25.4%; in experiment [2] it was -8.7%; in experiment [3], -12.7%; in experiment [4], 1.75%; in experiment [5], -60%; in experiment [6] it was 16.8%.
As for `C[C@]12CCC(=O)C[C@@H]1CC[C@@H]1[C@@H]2CC[C@]2(C)[C@@H](OC(=O)N(CCCl)N=O)CC[C@@H]12`, the growth inhibition is 36.8% in experiment [1]; 33.8% in experiment [2]; 24.5% in experiment [3]; 55.2% in experiment [4]; 29.9% in experiment [5]; 60.1% in experiment [6].
On to `Cc1cc(NC(=O)Oc2ccc([N+](=O)[O-])cc2)ccc1S(=O)(=O)F`, for which the growth inhibition is 1.85% in experiment [1]; 39.4% in experiment [2]; 14.2% in experiment [3]; 4% in experiment [4]; 28.6% in experiment [5]; 35% in experiment [6].
Consider `O=[As](O)(O)c1ccc(N=Nc2ccccc2)cc1`, for which the growth inhibition is -4.25% in experiment [1]; -14.2% in experiment [2]; -6.05% in experiment [3]; -19.9% in experiment [4]; 5.75% in experiment [5]; -17.2% in experiment [6].

These data come from PubChem BioAssay (NCI).
